High-throughput results deposited in PubChem BioAssay by National Center for Advancing Translational Sciences (NCATS).
HPGD block: qHTS Assay for Inhibitors of HPGD (15-Hydroxyprostaglandin Dehydrogenase); 15-hydroxyprostaglandin dehydrogenase [NAD(+)] (Homo sapiens), P15428; purified HPGD, NADH fluorescence kinetic, PGE2 substrate; Potency, µM, for the others: at the top dose activity change, negative = inhibition, hits mostly inhibitors; 4.3% of 150,000 active; AID 894, 2007; active = well fitted inhibition curve with a large enough effect, not every such curve was filed as active; inconclusive = small, poorly fitted or top-dose-only effect, or another doubt; inactive = no such curve, though single readings can be large or run the other way; note: potency is the fitted concentration of half-maximal effect
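NADH formation kinetics: reaction with 30 uM PGE2 and 1 mM NAD+ (final), 20 nM enzyme, Tris-HCl pH 8 with Tween 20, after 15 min compound preincubation at room temperature. Fluorescence change, last versus first of five reads.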
IMPase cell inh: qHTS Assay for Identifying the Cell-Membrane Permeable IMPase Inhibitors. 120,000 tested, under 10 active. Inositol monophosphatase 1 (Rattus norvegicus), P97697. AID 901, 2007. inhibition (IP1 accumulation), % at 46.1 µM. CHO-M1 cells, IP1 accumulation, HTRF TR-FRET ratio; active = well fitted curve in the direction sought with a large enough effect in the signal ratio, not every such curve was filed as active; inconclusive = small, poorly fitted or top-dose-only effect, or a change in a side signal; inactive = no such curve, though single readings can be large or run the other way; the % refers to the signal ratio;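 note: cells stimulated with carbachol in lithium chloride buffer; plate controls were DMSO basal wells for no effect and reference inhibitor wells for full effect; higher means more IMPase inhibition seen as more IP1 and lower FRET ratio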
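Seeded CHO-M1 cells were dosed with compound at up to 46 uM, stimulated with carbachol for 30 min, then lysed in IP-One detection reagents. Higher IP1 lowers the TR-FRET signal.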
NPSR antag: qHTS Assay for Antagonists of the Neuropeptide S Receptor: cAMP Signal Transduction; 1% of 220,000 active; Potency, µM (doses to about 38.3 µM), without a hit: at the top dose activity change, negative = inhibition, usual class: inhibitors; CHO-NPSR cells, cAMP TR-FRET, antagonist mode; Q6W5P4; note: potency is the fitted concentration of half-maximal effect; nearly all actives have a fitted effect of over 50% in size
IMPase Li inh: qHTS Assay for Identifying the Cell-Membrane Permeable IMPase Inhibitors: Potentiation with Lithium; CHO-M1 cells, IP1 TR-FRET (IP-One), carbachol + lithium; Potency, µM (highest dose often 59.4 µM), inactives show at the top dose activity, negative = IMPase inhibition, hits mostly inhibitors; 0.35% of 210,000 active; AID 1457, 2008;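 note: IP1 builds up when IMPase is blocked and the TR-FRET signal falls; potency is the fitted concentration of half-maximal effect; plate controls were basal vehicle for no effect and high inhibitor control for full effect; nearly all actives have a fitted effect of over 50% in size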
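Lithium-sensitised IP1 accumulation assay; M1-expressing CHO cells treated 30 min at 37C with compound. Competitive antibody detection by time-resolved FRET followed a 10 min room-temperature lysis step.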
ALDH1A1 inh: qHTS Assay for Inhibitors of Aldehyde Dehydrogenase 1 (ALDH1A1); Aldehyde dehydrogenase 1A1 (Homo sapiens), P00352; Purified ALDH1A1, NADH fluorescence, propionaldehyde substrate; Potency, µM (series often up to 75.3 µM), for inactives: at the top dose activity, negative = inhibition, usual class: inhibitors; 7.3% of 220,000 active; active = well fitted inhibition curve with a large enough effect, not every such curve was filed as active; inconclusive = small, poorly fitted or top-dose-only effect, or another doubt; inactive = no such curve, though single readings can be large or run the other way;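 note: potency is the fitted concentration of half-maximal effect; plate controls were no enzyme wells and a reference inhibitor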
12-hLO inh: qHTS Assay for Inhibitors of 12-hLO (12-human lipoxygenase); Polyunsaturated fatty acid lipoxygenase ALOX12 (Homo sapiens), P18054; purified 12-hLO, xylenol orange hydroperoxide absorbance; Potency, µM (top dose mostly 57.1 µM), for the others: at the highest dose activity change, negative = inhibition, hits mostly inhibitors; 0.12% of 150,000 active; AID 1452, 2008; note: potency is the fitted concentration of half-maximal effect; nearly all actives have a fitted effect of over 55% in size
Target sequence (P18054 whole entry, looked up): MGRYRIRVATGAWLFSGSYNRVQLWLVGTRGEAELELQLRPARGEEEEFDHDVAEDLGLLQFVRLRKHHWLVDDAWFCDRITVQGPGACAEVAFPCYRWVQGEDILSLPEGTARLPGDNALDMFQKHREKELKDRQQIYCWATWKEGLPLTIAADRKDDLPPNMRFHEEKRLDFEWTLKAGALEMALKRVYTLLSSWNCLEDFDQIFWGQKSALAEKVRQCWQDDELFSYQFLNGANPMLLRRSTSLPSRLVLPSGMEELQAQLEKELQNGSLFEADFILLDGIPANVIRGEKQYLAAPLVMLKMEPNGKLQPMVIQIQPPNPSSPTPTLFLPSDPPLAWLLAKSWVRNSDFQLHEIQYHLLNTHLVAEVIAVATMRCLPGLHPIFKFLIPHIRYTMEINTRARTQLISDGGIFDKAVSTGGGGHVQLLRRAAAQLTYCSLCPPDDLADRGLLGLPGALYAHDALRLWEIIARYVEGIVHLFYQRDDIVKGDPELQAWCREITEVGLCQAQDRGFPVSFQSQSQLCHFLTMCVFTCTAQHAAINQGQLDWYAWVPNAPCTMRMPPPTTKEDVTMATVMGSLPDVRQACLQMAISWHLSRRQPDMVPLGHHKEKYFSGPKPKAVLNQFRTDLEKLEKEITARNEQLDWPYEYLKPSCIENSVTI
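Hydroperoxide formation by human 12-lipoxygenase from 40 uM arachidonic acid was followed colorimetrically via ferric-xylenol orange complex, using the 573/405 nm absorbance ratio. Enzyme concentration was 150 nM, with 30 min reaction at room temperature.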
Numbers without * were called inactive; ? = inconclusive; . = no result given; [ ] = remark or other dose. An excerpt weighted towards active compounds, which were near 8.9% of everything screened. Unless noted, calls come from the whole dose curve; as a rule, active = well fitted curve in the direction sought with a large enough effect; inconclusive = small, poorly fitted or top-dose-only effect, or another doubt; inactive = no such curve, though single readings can be large; an effect the other way counts as inactive or inconclusive. Unless noted, % is set by controls: 0 for no effect and ±100 for the full control effect.

SMILES	HPGD block	IMPase cell inh	NPSR antag	IMPase Li inh	ALDH1A1 inh	12-hLO inh
O=C(CN1C(=O)NC2(CCCCC2)C1=O)Nc1ccc(S(=O)(=O)N2CCOCC2)cc1	3.1%	-5.7	-0.3%[46.1 µM]	18.7%[38.3 µM]	-5.8%	0.7%
O=C1CN(C(=O)c2ccccn2)c2ccccc2N1	-1.3%	1.9	-16.7%[7.67 µM]	5.3%[38.3 µM]	17.1%	1.4%
O=C(Nc1nnc(SCc2ccc(F)cc2)s1)C1CC(=O)N(c2ccc3c(c2)OCCO3)C1 (stereo not drawn)	?	10.2	-4.7%	4.6%	-11.8%	1.4%
C#CCCCO/N=C1/C[C@@H](O)[C@@H](O)[C@@H]2[C@@H]3C(=O)N(Cc4ccccc4)C(=O)[C@H]3CC[C@@H]12	.	.	.	.	14.9%[13.5 µM]	.
O=C(c1ccc(S(=O)(=O)Nc2ccccc2)cc1)N1CCOCC1	-9.5%	1.5	-1.2%[46.1 µM]	-2.6%[38.3 µM]	3.6%	3.7%
CCOc1cccc2cc(C(=O)Nc3nccs3)c(=O)oc12	-3.5%	-9.3	-5.8%[46.1 µM]	-9.3%[38.3 µM]	0.5%	1.0%
O=S1(=O)CCC(NC(=S)N2CCCCC2)C1 (stereo not drawn)	3.0%	.	8.4%	0.1%	-0.6%	0.0%
O=C(c1ccco1)N1CCN(C(c2ccccc2Cl)c2nnnn2Cc2cccs2)CC1 (stereo not drawn)	-9.9%	16.5	?	-2.8%[38.3 µM]	12.6µM*	-10.3%
COCCn1c(=NC(=O)c2sc3ccccc3c2Cl)sc2cc(S(N)(=O)=O)ccc21	?	.	-27.8%	11.2µM*	?	1.6%
O=C(NCc1ccccc1)c1ccc(C2SCC(=O)N2Cc2ccccc2)cc1 (stereo not drawn)	10µM*	16.6	?	4.0%	-5.8%	46.5%
Cc1ccc(-c2cc(C(F)F)n3ncc(C(=O)Nc4c(C)nn(Cc5ccccc5Cl)c4C)c3n2)cc1	-10.5%	2.3	3.98µM*	37.8%[38.3 µM]	11.6%	1.5%
N#CC1=C(N)OC2=C(C(=O)CCC2)C12CCN(C(=O)OCc1ccccc1)CC2	-24.2%	-2.5	-5.7%[46.1 µM]	1.6%[38.3 µM]	?	-10.3%
CCOC(=O)N1CCc2c(sc(NC(=O)c3ccc(Cl)s3)c2C(N)=O)C1	31.6µM*	11.8	2.51µM*	9.8%	18.9µM*	-2.9%
CCc1ccc(-c2c(C)sc(NC(C)=O)c2C(N)=O)cc1	?	10.1	2.7%[46.1 µM]	17.7%[38.3 µM]	?	1.3%
C=CCN1C(=O)C(Cc2ccc(Br)cc2)S/C1=N\N=C\c1ccco1 (stereo not drawn)	-2.8%	8.8	-11.0%[46.1 µM]	-2.2%[38.3 µM]	?	-3.6%
Cc1ccn2c(C(=O)N/N=C\c3cccs3)c(C)nc2c1	-18.6%	6.1	-18.5%[46.1 µM]	16.2%	?	0.9%
O=C(Nc1sc2c(c1C(=O)O)CCCCC2)c1ccco1	17.8µM*	-2.1	-20.8%[46.1 µM]	-1.5%[38.3 µM]	25.1µM*	-5.5%
S=c1[nH]nc(Cc2cccc3ccccc23)n1-c1ccccc1	14.1µM*	-5.5	-10.7%[46.1 µM]	-2.9%[38.3 µM]	?	?
COc1ccccc1NC(=O)C(=O)NNS(=O)(=O)c1ccc2ccccc2c1	.	.	0.5%	.	.	.
O=C1CN(C(=O)Cn2ncc(Cl)c(Cl)c2=O)c2ccccc2N1	.	.	-32.4%	-0.3%	3.16µM*	.
Cc1ccc(-c2nnn(CC(=O)NCC3COCCO3)n2)o1 (stereo not drawn)	-10.5%	-3.7	1.0%[46.1 µM]	-0.1%[38.3 µM]	15.0%	-2.2%
COc1ccc(C(=O)NC(=S)Nc2cccnc2)cc1OC	.	.	-1.7%	-6.4%	?	.
CN1CCN(C(=O)c2ccc3c(c2)N(Cc2ccc(Cl)cc2)C(=O)c2ccccc2S3=O)CC1 (stereo not drawn)	-5.1%	14.2	-5.0%	17.5%	?	-4.3%
O=C(C1CCC1)N1CCc2cc(S(=O)(=O)NC3CCCc4ccccc43)ccc21 (stereo not drawn)	?	-0.7	?	35.3%[38.3 µM]	-8.9%	3.6%
CC(=O)Nc1ccc(C(C#N)c2ccccc2)cc1 (stereo not drawn)	.	.	-1.3%	10.7%	14.1µM*	.
SMILES	HPGD block	IMPase cell inh	NPSR antag	IMPase Li inh	ALDH1A1 inh	12-hLO inh
CCCCC(=O)NCc1ccc2c(c1)cc(C)n2C	1.12µM*	-8.2	?	-9.7%[38.3 µM]	-4.9%	0.5%
CCn1c(CNc2nc(-c3ccccc3)cs2)nnc1SCC(=O)NCc1ccco1	?	-4.9	7.6%[46.1 µM]	-15.3%[38.3 µM]	28.2µM*	-7.4%
CCCCN(C)C(=O)c1nc2ccccn2c1CNCCCn1nnc2ccccc21	.	.	0.8%	9.5%	-4.3%	.
Cc1ccc(N(CC(N)=O)C2SC(=O)N(Cc3cccc(C(=O)O)c3)C2=O)cc1 (stereo not drawn)	-9.4%	8.1	-0.6%[46.1 µM]	-5.3%[38.3 µM]	20µM*	-13.2%
COc1ccc(C2=NNC(c3ccco3)=Nc3ccc(F)cc32)cc1	.	.	-23.3%	19.0%	1.0%	.
Cc1ccccc1Nc1nc(N)nc(COC(=O)c2ccccc2)n1	-6.0%	.	21.7%	-5.0%	0.5%	0.9%
Cc1cc(C(=O)COc2ncnc3sccc23)c(C)n1C1CC1	-10.3%	2.0	-19.3%[46.1 µM]	18.7%[38.3 µM]	20µM*	-3.6%
O=C(NC(=S)NCC1CCCO1)c1ccccc1 (stereo not drawn)	-29.7%	.	5.9%	-2.5%	18.9%	?
Cc1nc(-c2ccc(O)c(O)c2)cs1	22.4µM*	1.2	-17.2%[46.1 µM]	24.0%[38.3 µM]	?	-16.7%
CCCCc1cc2c(cn1)C(=O)C(C)(OC(C)=O)C(=O)C2 (stereo not drawn)	-3.5%	.	.	11.4%	1.26µM*	0.0%[11.4 µM]
CCc1cc(C(=O)NNC(=S)Nc2ccccc2C)cs1	-16.5%	-6.6	0.4%	3.0%	25.1µM*	-19.9%
CCN(CC)C(=O)CC(c1ccc(F)cc1)c1ccco1 (stereo not drawn)	20µM*	4.5	-14.1%[46.1 µM]	29.7%[38.3 µM]	?	-1.5%
CCOC(=O)CN(C(=O)COc1nc(C)cc(C)c1C#N)c1cccc(Cl)c1	.	.	43.9%	.	.	.
COc1cccc(N2CCN(C3C4CC5CC(C4)CC3C5)CC2)c1 (stereo not drawn)	-5.4%	7.4	-4.7%[46.1 µM]	3.2%[38.3 µM]	?	2.5%
CC1=CC2=C(OC1N(C)C)c1cccc3cccc(c13)C2=O (stereo not drawn)	-11.8%	?	?	-21.9%[38.3 µM]	2.24µM*	?
